About 2,000 (36%) of roughly 5,500 compounds were called active. Not shown: some 18% with an inconclusive outcome. Rule as the data show it: active = normalized growth mostly below about 0.91 (no sharp cut-off); inconclusive = no clear call, values can overlap the other calls; inactive = mostly above about 0.92. This is one part of the list.
Assay: chemical genetic growth profiling, strain panel (AID 1159580);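 also: tested at 20 µM; growth read once vehicle control cultures reached saturation at 30 °C; 1 = growth at the plate median or of vehicle wells; lower values mean less growth of the strain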
Details: S. cerevisiae deletion strains, growth OD

Measured: normalized growth

O=C(Nc1cccc(C(=O)Nc2ccc(S(=O)(=O)O)c3cc(S(=O)(=O)O)cc(S(=O)(=O)O)c23)c1)Nc1cccc(C(=O)Nc2ccc(S(=O)(=O)O)c3cc(S(=O)(=O)O)cc(S(=O)(=O)O)c23)c1
inactive: locus YAL040C, strain CLN3, stronger effect = lower value 1.05 | locus YCL061C, strain MRC1 (second series), stronger effect = lower value 0.981 | locus YDR150W, strain NUM1, stronger effect = lower value 0.976 | locus YDR363W, strain ESC2, stronger effect = lower value 1.02 | locus YER002W, strain NOP16, stronger effect = lower value 0.968 | locus YMR263W, strain SAP30, stronger effect = lower value 0.973 | locus YNL153C, strain GIM3, stronger effect = lower value 0.977 | locus YNL175C, strain NOP13, stronger effect = lower value 0.978 | locus YNL197C, strain WHI3, stronger effect = lower value 0.968 | locus YNL224C, strain SQS1, stronger effect = lower value 0.981 | locus YOR083W, strain WHI5 (second series), stronger effect = lower value 0.97
